Most compounds without a hit are left out; they make up all but 2.8% or so of the library.
EWS-Fli block – inhibitors of EWS/Fli oncoprotein transcriptional activity | A673 NR0B1-luciferase reporter, viability-normalised | inhibition, % at 12.6 µM | actives 0.67% (n = 350,000) | AID 651661;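 active = mean inhibition of at least 50% after viability correction, with every replicate also passing that limit; inconclusive = mean reaches 50% but only one of two replicates passes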;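 also: firefly luciferase signal divided by Alamar Blue viability fluorescence both relative to DMSO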
LGR2 inh – blocks bursicon-induced cAMP signaling via Drosophila LGR2; HEK293 LGR2, CRE-luciferase, bursicon-stimulated, 4 h; AID 720647; actives 0.35% (n = 380,000); inhibition, % at 9.99 µM;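 active = drop in luminescence signal, shown as inhibition above about 50% in the replicate tests, limit read from the data, passing the limit was not always enough; inconclusive = probably only some replicates passing the limit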;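 also: agonist challenge used bursicon conditioned medium at about half maximal strength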
PAX8 reporter – PAX8 transcriptional activity inhibition | inhibition, % at 12.6 µM | AID 652154 | actives 1.2% (n = 360,000) | RMG-I TPO-luciferase reporter, SteadyGlo, 24 h;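 active = mean replicate inhibition at least 60% with every replicate also reaching 60%; inconclusive = only one of the two criteria is met; inactive = mean below 60% and not all replicates reaching 60%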;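 also: luciferase light reporting Pax8 driven TPO promoter activity; plate controls were median of neutral control wells for no effect and mitoxantrone controls for full effect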
TWEAK Fn14 block – blocks TWEAK-Fn14 interaction in a reporter cell assay | TWEAK-stimulated Fn14 reporter cells, luciferase luminescence, 8 h | inhibition, % at 10 µM | actives 2% (n = 360,000); in the data active = inhibition above about 50%
TROY signal inh – TROY signaling inhibition. actives 0.98% (n = 360,000). Q293 LMP1-TROYcd NF-kB luciferase reporter, 4 h. inhibition, % at 10 µM. AID 1347056;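 active = compounds whose plate-normalised and pattern-corrected inhibition of the luciferase reporter signal at the single screening dose is 50% or more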
Starred values were filed as active, the others as inactive; ? = inconclusive; / = not tested or not shown.

SMILES	EWS-Fli block	LGR2 inh	PAX8 reporter	TWEAK Fn14 block	TROY signal inh
CCOc1ccccc1-c1cc(C(=O)N/N=C/c2cccnc2)c2ccccc2n1	0	/	-1	-29	-2
OC[C@@H]1CN(Cc2ccc(-c3ccccc3)cc2)C[C@H](n2cnc3c(Nc4ccccc4)ncnc32)O1	5	13	35	92*	39
CC(C)C#Cc1ccc2c(c1)O[C@H](CN(C)Cc1cncnc1)[C@@H](C)CN([C@H](C)CO)S2(=O)=O	18	-18	/	/	/
CC(=O)N(C)C[C@@H]1Oc2ncc(C#Cc3ccccc3)cc2C(=O)N([C@@H](C)CO)C[C@@H]1C	-6	2	/	/	/
CCn1c(C)nc2cc(C#N)ccc21	-6	-1	6	-6	4
Cc1ccc(S(=O)(=O)Nc2ccc(NC(=O)c3cccs3)cc2)cc1	5	15	18	-42	2
COc1ccccc1C/C(N)=N/OC(=O)c1cccc([N+](=O)[O-])c1C	-10	-9	-11	90*	-14
COc1cccc(CN2CCC2(C)C(=O)Nc2cccc(NS(C)(=O)=O)c2)c1OC (stereo unspecified)	-6	10	41	67*	6
CN(C[C@H]1N[C@@H](CO)[C@@H]1c1ccc(C2=CCCC2)cc1)C(=O)c1ccccn1	27	-20	72*	/	/
C/C(=N\Nc1nc2c(s1)CCCC2)c1ccc(Cl)cc1	/	/	-14	55*	31
Cc1ccnc(NC(=O)c2ccc(C(=O)c3ccccc3)cc2)c1	?	55*	3	88*	61*
Cc1noc(C)c1NC(=O)Nc1ccc2c(c1)CC(=O)N([C@@H](C)CO)C[C@@H](C)[C@@H](CN(C)Cc1ccc(C(=O)O)cc1)O2	-5	-32	/	/	/
C[C@@H]1CN([C@H](C)CO)C(=O)CCCn2nncc2CO[C@H]1CN(C)C(=O)Nc1ccc(-c2cccs2)cc1	1	-3	70*	/	/
Fc1cccc(/C=N/Nc2nncc3ccccc23)c1	22	12	-29	46	-33
Cn1cnc(S(=O)(=O)N2C[C@H](O)COC[C@@H]3O[C@@H](CC(=O)NCc4ccc(F)cc4)CC[C@H]32)c1	4	20	3	/	/
Cc1ccc(C)c(NC2=C(Cl)C(=O)OC2OC(=O)c2ccco2)c1 (stereo unspecified)	12	5	/	59*	-1
CCCCN(C=O)c1c(CC)nc2c(OCCn3cccc3)cccn12	-2	16	-1	-3	-2
O=C(c1cccc(F)c1)N1CCCCN2[C@H](C1)[C@@H](c1ccc(-c3ccc(F)cc3)cc1)[C@@H]2CO	-13	/	65*	/	/
Cc1cccc(S(=O)(=O)NC[C@H]2CC[C@@H]3NC[C@@H]3O2)c1	-2	/	/	/	/
COCC(=O)N1C[C@@H](C)[C@H](OC)CN(C)C(=O)c2cc(NC(=O)c3ccccc3)ccc2OC[C@@H]1C	-1	-14	0	/	/
Cc1ccc2nc(-c3ccc(NC(=O)C(C)Sc4nncs4)cc3)sc2c1 (stereo unspecified)	29	58*	5	89*	73*
C[C@H](CO)N1C[C@H](C)[C@@H](CN(C)Cc2ccc(Oc3ccccc3)cc2)Oc2ccc(NC(=O)Cc3cn(C)c4ccccc34)cc2CC1=O	14	23	65*	/	/
CN1CCN(C(=O)C[C@@H]2CC[C@@H]3[C@H](COC[C@H](O)CN3CC3CC3)O2)CC1	-6	-4	-18	/	/
CC(C)CNC(=O)COC(=O)c1c2c(nc3ccccc13)/C(=C\c1cccs1)CC2	-60	/	-60	5	-14
COc1ccc(S(=O)(=O)Nc2ccc3c(c2)C(=O)N([C@H](C)CO)C[C@H](C)[C@H](CN(C)S(=O)(=O)c2ccc(F)cc2)OCCCC[C@H](C)O3)cc1	10	-2	77*	/	/
SMILES	EWS-Fli block	LGR2 inh	PAX8 reporter	TWEAK Fn14 block	TROY signal inh
Cc1ccc(S(=O)(=O)C2(C(=O)N3CCN(c4ccccc4F)CC3)CC2)cc1	-1	17	1	66*	6
C[C@H](CO)N1C[C@H](C)[C@H](CN(C)C(=O)C2CC2)Oc2cc(/C=C/c3ccccc3)ccc2S1(=O)=O	-20	-12	/	/	/
CC(OC(=O)/C=C/c1ccc2ccccc2n1)C(=O)Nc1ccc(S(N)(=O)=O)cc1 (stereo unspecified)	12	10	47	58*	17
O=C(C[C@@H]1C[C@H]2c3cc(NC(=O)Cc4ccncc4)ccc3O[C@H]2[C@@H](CO)O1)NCc1ccc(-c2ccccc2)cc1	30	6	43	/	/
C[C@H](CO)N1C[C@H](C)[C@@H](CN(C)C(=O)NC2CCCCC2)OCCCC[C@H](C)Oc2ccc(NC(=O)CCC(F)(F)F)cc2C1=O	6	-2	11	/	/
NC1=NS(=O)(=O)NC1c1cccc(Cl)c1 (stereo unspecified)	/	-3	/	82*	1
COC(=O)c1ccc2nc(Nc3nc4c(F)cc(F)cc4s3)sc2c1	48	/	/	105*	92*
COc1cccc(C(=O)Nc2ccc3c(c2)C(=O)N(C)[C@@H]2CC[C@@H](CC(=O)NCC(F)(F)F)O[C@@H]2CO3)c1	3	18	-3	/	/
C=CCCc1ccc(C#N)c(SCc2c(C(=O)OCC)c3cc(OC(C)=O)c(Br)cc3n2C)n1	/	/	/	47	10
Cc1ccc(/C=C2\SC(=S)N(CCCC(=O)Nc3ccccc3C(=O)O)C2=O)cc1	35	16	12	84*	83*
C[C@@H]1CN([C@H](C)CO)C(=O)c2cc(NC(=O)Nc3ccc(F)cc3)ccc2O[C@@H](C)CCCCO[C@H]1CN(C)S(=O)(=O)c1ccccc1	16	-6	88*	/	/
O=C(NCc1ccc(F)cc1F)[C@@H]1CCCN1C(=O)[C@@H]1CCCN1	5	-22	80*	13	9
CC[C@@H](C)[C@H](NC(=O)OC(C)(C)C)c1nnc(S(=O)(=O)Cc2cc(C)ccc2C)o1	/	/	/	23	73*
C[C@@H]1CN([C@@H](C)CO)C(=O)c2c(c3ccccc3n2C)-c2ccccc2CO[C@@H]1CN(C)C(=O)CCN(C)C	-10	-23	-12	/	/
C[C@H]1CN([C@@H](C)CO)C(=O)c2cc(NC(=O)Nc3ccccc3)ccc2O[C@@H]1CN(C)C(=O)Nc1ccc(C(F)(F)F)cc1	16	10	/	/	/
C(=N\Nc1nncc2ccccc12)/c1ccccn1	41	?	-62	74*	-19
Nc1ccc(C23CC4CC(CC(CO)(C4)C2)C3)cc1	/	/	/	16	28
COc1ccc(CNC(=O)c2cc3c(C)nc4ccccc4c3o2)c(OC)c1	/	/	/	38	48
Cc1cccc(S(=O)(=O)N2CC[C@H]3[C@@H](CO)N(C)c4ccc(-c5ccc(C#N)cc5)cc4[C@H]32)c1	1	-2	-22	/	/
O=[N+]([O-])c1ccc(Oc2cccnc2)c([N+](=O)[O-])c1	1	10	64*	42	-2

Bioassay records from PubChem BioAssay.
